{
  "source": "paper PMC8769072",
  "about": "“Proteome‐scale mapping of binding sites in the unstructured regions of the human proteome” (Molecular Systems Biology, 2022)",
  "data": [
    {"molecular_target": "CRK 124-198, P46108", "sequence (P46108 124-198)": "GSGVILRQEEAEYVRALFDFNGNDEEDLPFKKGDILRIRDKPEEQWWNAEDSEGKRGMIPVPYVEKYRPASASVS", "values": [
      {"binder": "ESVAYHAQNNPPVPPK", "note": "[ADNP, Q9H2P0]", "selected by phage display": "confidence 2 (active)"},
      {"binder": "GPRLPPRQPTVASPAE", "note": "[SATB1, Q01826]", "selected by phage display": "confidence 2 (active)"},
      {"binder": "PLPPPKEVINGNIKTV", "note": "[EIF3G, O75821]", "selected by phage display": "confidence 3 (active)"},
      {"binder": "ELPVSPEIPPRKSQYL", "note": "[IL31RA, Q8NI17]", "selected by phage display": "confidence 2 (active)"},
      {"binder": "PPLPEKFVVKGVVDRF", "note": "[SNX30, Q5VWJ9]", "selected by phage display": "confidence 3 (active)"},
      {"binder": "IEAKDLPAKKKYLAEL", "note": "[DAB2IP, Q5VWQ8]", "selected by phage display": "confidence 2 (active)"},
      {"binder": "TQPPPHLPTKLVIRHG", "note": "[BICRA, Q9NZM4]", "selected by phage display": "confidence 3 (active)"},
      {"binder": "SSSPQLPPKPSIDLTV", "note": "[CTTNBP2, Q8WZ74]", "selected by phage display": "confidence 2 (active)"},
      {"binder": "GVPALPVKNLNGTGPV", "note": "[DTX1, Q86Y01]", "selected by phage display": "confidence 3 (active)"},
      {"binder": "PQLLPKTSPQSAPPSS", "note": "[FAM205A, Q6ZU69]", "selected by phage display": "confidence 4 (active)"},
      {"binder": "PRPPELPQKRLKTLDA", "note": "[WDR83, Q9BRX9]", "selected by phage display": "confidence 4 (active)"},
      {"binder": "ELWKVPLPPKNITAPS", "note": "[TNRC6A, Q8NDV7]", "selected by phage display": "confidence 3 (active)"},
      {"binder": "ADLPPKLQKMAGGAAR", "note": "[KCNJ3, P48549]", "selected by phage display": "confidence 4 (active)"},
      {"binder": "SSALAATLPTLPAKVY", "note": "[NCF4, Q15080]", "selected by phage display": "confidence 2 (active)"},
      {"binder": "SQEALPPKKRDLPVTS", "note": "[ATXN1L, P0C7T5]", "selected by phage display": "confidence 3 (active)"},
      {"binder": "MLGPAIPPKATPEPAI", "note": "[C6orf132, Q5T0Z8]", "selected by phage display": "confidence 3 (active)"},
      {"binder": "PTLPPKGLAGPPASPG", "note": "[KIAA1522, Q9P206]", "selected by phage display": "confidence 3 (active)"},
      {"binder": "NTQPPLPFKEAHVSGH", "note": "[ZNF804A, Q7Z570]", "selected by phage display": "confidence 4 (active)"},
      {"binder": "TPPPPSMPHKERYFDR", "note": "[ADD3, Q9UEY8]", "selected by phage display": "confidence 2 (active)"},
      {"binder": "LKAIPASSSAPPLPPK", "note": "[FAM110B, Q8TC76]", "selected by phage display": "confidence 4 (active)"},
      {"binder": "PSAPQLPPRDSPRALM", "note": "[PPARGC1B, Q86YN6]", "selected by phage display": "confidence 2 (active)"},
      {"binder": "LMDISPFLPEKGLPST", "note": "[MTCL1, Q9Y4B5]", "selected by phage display": "confidence 3 (active)"},
      {"binder": "APPLPPREPPSKAAQE", "note": "[ZNF516, Q92618]", "selected by phage display": "confidence 2 (active)"},
      {"binder": "SMELLPPELPPRIPIE", "note": "[SH2B1, Q9NRF2]", "selected by phage display": "confidence 4 (active)"},
      {"binder": "VQDIQPALPTKGEVLL", "note": "[IVL, P07476]", "selected by phage display": "confidence 4 (active)"},
      {"binder": "VELAPILPAKKQGGRP", "note": "[NPM3, O75607]", "selected by phage display": "confidence 4 (active)"},
      {"binder": "SSSAHLPPKDRPVTVF", "note": "[MYO9A, B2RTY4]", "selected by phage display": "confidence 2 (active)"},
      {"binder": "NVLNESPVQLPPLPPR", "note": "[SCIMP, Q6UWF3]", "selected by phage display": "confidence 3 (active)"},
      {"binder": "IPASPGQAAPLLPKKG", "note": "[NUAK2, Q9H093]", "selected by phage display": "confidence 2 (active)"},
      {"binder": "FPPLPEKAAALESAQE", "note": "[HDLBP, Q00341]", "selected by phage display": "confidence 3 (active)"},
      {"binder": "NDNSEYVPMLPGKFLG", "note": "[IRS4, O14654]", "selected by phage display": "confidence 3 (active)"}
    ]}
  ]
}
